Records with an inconclusive call do not appear. The source holds several records for some structures; these can differ, active in one and inactive in another. The source made the active and inactive calls. The calls were made as follows, unless noted: active = hit-call score of the fitted dose curve at least 0.9, where 1 is the maximum; inconclusive = response in the unintended direction; inactive = score below 0.9.
Assays:
[1] = biological target: Retinoic acid receptor alpha (Homo sapiens) (UniProt P10276); assay: ATG_DR5_RAR_CIS: Attagene CIS-FACTORIAL HepG2 Assay for human Retinoic Acid Receptor Alpha (RARE), DR5 submotif (AID 2282934; active = hit-call score of the fitted dose curve at least 0.9, where 1 is the maximum; inactive = score below 0.9); conditions: HepG2 Attagene cis-factorial RARE DR5 reporter, mRNA; actives raise or lower the signal
Retinoic acid receptor alpha (Homo sapiens), sequence (P10276 whole entry, looked up): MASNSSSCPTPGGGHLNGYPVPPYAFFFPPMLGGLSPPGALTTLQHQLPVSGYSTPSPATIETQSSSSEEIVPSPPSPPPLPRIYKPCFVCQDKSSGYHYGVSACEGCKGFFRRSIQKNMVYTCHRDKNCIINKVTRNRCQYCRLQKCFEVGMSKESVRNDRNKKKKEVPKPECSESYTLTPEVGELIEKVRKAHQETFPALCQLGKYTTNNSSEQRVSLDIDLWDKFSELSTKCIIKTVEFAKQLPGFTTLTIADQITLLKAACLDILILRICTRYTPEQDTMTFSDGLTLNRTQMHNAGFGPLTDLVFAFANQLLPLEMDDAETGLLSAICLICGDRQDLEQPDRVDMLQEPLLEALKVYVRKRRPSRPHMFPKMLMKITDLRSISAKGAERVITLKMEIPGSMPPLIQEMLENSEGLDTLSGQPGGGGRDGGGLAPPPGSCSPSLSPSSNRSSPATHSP
Procedure, shortened: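 HepG2, transient cis-reporter transfection, 24 h exposure. mRNA readout: RT-PCR, FAM label, HpaI cut, capillary electrophoresis. DMSO baseline, gain/loss fitting.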

[2] = biological target: Nuclear receptor subfamily 1 group I member 3 (Homo sapiens) (UniProt Q14994); assay: ATG_CAR_TRANS: Attagene TRANS-FACTORIAL HepG2 Assay for human Constitutive Androstane Receptor (CAR) (AID 2282969); conditions: HepG2 Attagene TRANS-FACTORIAL CAR reporter;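 also: activators raise reporter mRNA above DMSO so AC50 marks induction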
Nuclear receptor subfamily 1 group I member 3 (Homo sapiens), sequence (Q14994 whole entry, looked up, the tested form may be a part): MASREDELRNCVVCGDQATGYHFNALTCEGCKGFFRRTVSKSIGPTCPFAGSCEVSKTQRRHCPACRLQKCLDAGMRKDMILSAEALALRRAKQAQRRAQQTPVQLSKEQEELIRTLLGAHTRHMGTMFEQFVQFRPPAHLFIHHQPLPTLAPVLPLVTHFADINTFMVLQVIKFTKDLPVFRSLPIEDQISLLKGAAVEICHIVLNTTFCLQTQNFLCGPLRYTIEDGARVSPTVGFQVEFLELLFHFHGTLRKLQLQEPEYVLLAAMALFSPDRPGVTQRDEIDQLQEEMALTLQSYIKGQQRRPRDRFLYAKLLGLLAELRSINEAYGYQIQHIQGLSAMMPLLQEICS
Procedure, shortened: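 Readout is reporter mRNA induction, quantified by fluorescent primer extension and capillary electrophoresis after RT-PCR. Cells were HepG2 transiently carrying chimeric NR-Gal4 constructs with GAL4-UAS reporters, treated for 24 h; activity scored upward from DMSO.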

[3] = biological target: Oxysterols receptor LXR-beta (Homo sapiens) (UniProt P55055); assay: ATG_LXRb_TRANS: Attagene TRANS-FACTORIAL HepG2 Assay for human Liver X Receptor beta (LXRb) (AID 2282981); conditions: HepG2 Attagene TRANS GAL4-LXRb reporter, mRNA
Oxysterols receptor LXR-beta (Homo sapiens), sequence (P55055 whole entry, looked up, the tested form may be a part): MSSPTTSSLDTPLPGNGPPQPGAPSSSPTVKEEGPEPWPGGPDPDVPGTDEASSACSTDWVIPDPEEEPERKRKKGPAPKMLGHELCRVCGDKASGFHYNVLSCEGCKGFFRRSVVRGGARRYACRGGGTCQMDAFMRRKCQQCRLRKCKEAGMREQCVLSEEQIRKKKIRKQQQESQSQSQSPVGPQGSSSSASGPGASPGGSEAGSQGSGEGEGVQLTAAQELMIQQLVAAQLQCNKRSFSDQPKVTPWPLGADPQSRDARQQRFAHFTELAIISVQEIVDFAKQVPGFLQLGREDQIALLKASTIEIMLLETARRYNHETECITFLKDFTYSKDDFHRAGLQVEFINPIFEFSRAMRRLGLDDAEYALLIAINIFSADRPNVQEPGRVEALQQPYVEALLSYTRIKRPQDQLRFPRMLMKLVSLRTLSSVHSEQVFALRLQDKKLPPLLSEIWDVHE
Procedure, shortened: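 Transient transfection HepG2 (multiplexed RTUs, GAL4-UAS); NR-Gal4 chimera; 24 h exposure; RNA → RT-PCR → 6-FAM primer extension → HpaI → CE; increase vs DMSO.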

[4] = biological target: human Peroxisome Proliferator-activated Receptor alpha (PPARa), PPARA (gene 5465) (UniProt Q07869); assay: ATG_PPARa_TRANS: Attagene TRANS-FACTORIAL HepG2 Assay for human Peroxisome Proliferator-activated Receptor alpha (PPARa) (AID 2283001)
human Peroxisome Proliferator-activated Receptor alpha (PPARa), PPARA (gene 5465), sequence (Q07869 whole entry, looked up, the tested form may be a part): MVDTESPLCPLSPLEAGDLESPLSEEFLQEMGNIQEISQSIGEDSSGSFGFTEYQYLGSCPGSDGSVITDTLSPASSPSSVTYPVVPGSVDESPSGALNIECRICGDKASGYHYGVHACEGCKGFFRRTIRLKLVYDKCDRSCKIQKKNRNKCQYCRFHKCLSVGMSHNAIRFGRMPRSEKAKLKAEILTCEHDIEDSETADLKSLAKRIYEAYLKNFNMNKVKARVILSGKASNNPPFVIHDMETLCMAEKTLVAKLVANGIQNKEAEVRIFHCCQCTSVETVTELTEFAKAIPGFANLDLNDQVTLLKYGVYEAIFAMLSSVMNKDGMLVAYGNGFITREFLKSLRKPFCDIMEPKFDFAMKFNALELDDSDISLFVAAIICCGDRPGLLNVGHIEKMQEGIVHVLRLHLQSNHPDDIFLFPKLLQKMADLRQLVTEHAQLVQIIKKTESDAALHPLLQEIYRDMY
Procedure, shortened: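 Read-out is fluorescence of reporter cDNA fragments resolved by capillary electrophoresis after RT-PCR. Human HepG2 liver cells carried transfected PPARa-Gal4 chimera and GAL4-UAS reporter units, treated 24 h; activity scored as increase over DMSO.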

[5] = biological target: human RAR-related Orphan Receptor beta (RORb), RORB (gene 6096) (UniProt Q92753); assay: ATG_RORb_TRANS: Attagene TRANS-FACTORIAL HepG2 Assay for human RAR-related Orphan Receptor beta (RORb) (AID 2283010)
human RAR-related Orphan Receptor beta (RORb), RORB (gene 6096), sequence (Q92753 whole entry, looked up, the tested form may be a part): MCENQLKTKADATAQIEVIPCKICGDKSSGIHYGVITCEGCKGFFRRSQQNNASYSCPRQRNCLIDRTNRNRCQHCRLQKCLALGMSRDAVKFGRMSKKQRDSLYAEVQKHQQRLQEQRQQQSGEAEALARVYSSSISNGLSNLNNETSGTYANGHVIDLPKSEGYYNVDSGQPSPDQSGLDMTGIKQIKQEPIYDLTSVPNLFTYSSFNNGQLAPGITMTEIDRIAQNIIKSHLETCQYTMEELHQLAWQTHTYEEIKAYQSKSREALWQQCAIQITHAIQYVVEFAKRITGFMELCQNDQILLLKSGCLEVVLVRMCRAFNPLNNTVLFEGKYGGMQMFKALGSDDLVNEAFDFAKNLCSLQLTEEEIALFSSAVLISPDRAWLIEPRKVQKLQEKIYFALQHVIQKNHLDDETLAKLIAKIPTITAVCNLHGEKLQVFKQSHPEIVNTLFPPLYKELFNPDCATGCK
Procedure, shortened: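 HepG2 cells transiently transfected with GAL4-UAS reporter units expressing chimeric NR-Gal4 protein; reporter mRNA measured 24 h after dosing by RT-PCR, 6-FAM labelling and capillary electrophoresis. Gain-of-signal fitted relative to DMSO baseline.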

[6] = biological target: human RAR-related Orphan Receptor gamma (RORg), RORC (gene 6097) (UniProt P51449); assay: ATG_RORg_TRANS: Attagene TRANS-FACTORIAL HepG2 Assay for human RAR-related Orphan Receptor gamma (RORg) (AID 2283011)
human RAR-related Orphan Receptor gamma (RORg), RORC (gene 6097), sequence (P51449 whole entry, looked up, the tested form may be a part): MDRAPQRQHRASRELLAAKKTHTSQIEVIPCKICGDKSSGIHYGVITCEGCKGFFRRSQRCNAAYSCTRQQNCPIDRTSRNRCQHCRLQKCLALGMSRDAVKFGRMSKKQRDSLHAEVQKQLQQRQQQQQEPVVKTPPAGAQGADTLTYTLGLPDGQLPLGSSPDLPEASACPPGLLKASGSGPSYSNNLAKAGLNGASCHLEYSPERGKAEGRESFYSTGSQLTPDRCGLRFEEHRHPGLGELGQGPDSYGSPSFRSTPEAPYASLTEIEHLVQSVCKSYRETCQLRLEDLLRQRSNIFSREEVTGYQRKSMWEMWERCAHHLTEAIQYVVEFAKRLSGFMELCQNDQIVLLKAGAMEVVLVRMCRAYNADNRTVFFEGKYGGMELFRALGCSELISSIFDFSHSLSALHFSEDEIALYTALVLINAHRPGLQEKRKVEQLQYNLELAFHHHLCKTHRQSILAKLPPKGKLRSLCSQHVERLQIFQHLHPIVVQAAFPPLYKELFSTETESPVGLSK
Procedure, shortened: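 Chimeric RORg-Gal4 transactivation in transfected HepG2; 24 h exposure; RT-PCR/capillary electrophoresis readout of reporter mRNA, DMSO baseline.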

[7] = TOX21_p53_BLA_p4_viability: Viability Assessment in the Tox21 HCT-116 p53 Agonism Beta-lactamase Assay, Phase 4 (AID 2283597);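 also: hits lower the luminescence signal meaning cytotoxicity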
Procedure, shortened: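 Luminescent ATP readout (CellTiter-Glo, 30 min, room temperature) in the same wells as the p53 bla ratio. HCT116 cells were treated for 16 h at 37C with DMSO-dissolved compounds.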

[8] = ACEA_ER_AUC_viability: ACEA Biosciences xCELLigence Real-Time Cell Analysis on Estrogen Receptor Agonism for Viability (AID 2283782);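 also: continuous compound exposure with impedance area under curve over 80 h; hit means loss of impedance signal meaning reduced cell growth or viability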
Procedure, shortened: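 T-47D; phenol red-free RPMI1640 + 10% CS-FBS; 8 conc., 1:4 serial, max 100 uM final, ≤0.5% DMSO; n = 2; continuous exposure; impedance monitored to 80 h post-dose; AUC vs DMSO.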

[9] = biological target: Bile acid receptor (Homo sapiens) (UniProt Q96RI1); assay: ATG_IR1_CIS: Attagene CIS-FACTORIAL HepG2 Assay for human Nuclear Receptor Subfamily 1 Group H Member 4 (NR1H4), IR1 submotif (AID 2282946; active = hit-call score of the fitted dose curve at least 0.9, where 1 is the maximum; inactive = score below 0.9); conditions: IR1 reporter transcription, actives raise or lower the signal
Bile acid receptor (Homo sapiens), sequence (Q96RI1 whole entry, looked up, the tested form may be a part): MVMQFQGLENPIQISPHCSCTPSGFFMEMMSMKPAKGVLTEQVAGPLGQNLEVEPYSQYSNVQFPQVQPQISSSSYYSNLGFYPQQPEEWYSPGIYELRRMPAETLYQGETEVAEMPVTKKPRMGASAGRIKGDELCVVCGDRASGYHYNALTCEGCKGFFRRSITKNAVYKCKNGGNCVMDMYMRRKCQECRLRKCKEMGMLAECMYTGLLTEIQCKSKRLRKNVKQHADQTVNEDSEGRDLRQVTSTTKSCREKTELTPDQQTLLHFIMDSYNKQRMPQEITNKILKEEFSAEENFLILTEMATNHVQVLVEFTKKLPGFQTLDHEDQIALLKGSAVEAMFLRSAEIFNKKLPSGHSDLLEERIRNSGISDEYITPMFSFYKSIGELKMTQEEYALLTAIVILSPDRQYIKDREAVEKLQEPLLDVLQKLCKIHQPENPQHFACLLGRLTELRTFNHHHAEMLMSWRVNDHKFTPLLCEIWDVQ
Procedure, shortened: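 Cells (human HepG2) carry transiently transfected cis-promoter reporter transcription units. Compounds are incubated 24 h, total RNA is reverse-transcribed and amplified, and labelled fragments are resolved by capillary electrophoresis. Curves use DMSO as baseline.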

[10] = ATG_GAL4_TRANS: Attagene TRANS-FACTORIAL HepG2 Assay for GAL4 (Internal Marker) (AID 2282976); conditions: HepG2 Attagene TRANS GAL4 internal marker reporter
Procedure, shortened: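 Liver HepG2 line bearing multiplexed GAL4-UAS reporter constructs; 24 h chemical treatment. Transcripts were quantified as fluorescent fragments on capillary electrophoresis after RT-PCR and HpaI cut, with activity fitted upward from DMSO.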

[11] = biological target: Glucocorticoid receptor (Homo sapiens) (UniProt P04150); assay: ATG_GR_TRANS: Attagene TRANS-FACTORIAL HepG2 Assay for human Glucocorticoid Receptor (GR) (AID 2282978); conditions: HepG2 Attagene TRANS GR reporter, mRNA transcription;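 also: activators score as hits since higher reporter transcript over DMSO is fitted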
Procedure, shortened: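 Fluorescent capillary-electrophoresis quantitation of reporter mRNA is the readout, taken 24 h after dosing human HepG2 cells carrying transiently transfected GAL4-UAS reporter units activated by chimeric NR-GAL4 fusions; activity scored as induction over DMSO.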

[12] = biological target: Oxysterols receptor LXR-alpha (Homo sapiens) (UniProt Q13133); assay: ATG_LXRa_TRANS: Attagene TRANS-FACTORIAL HepG2 Assay for human Liver X Receptor alpha (LXRa) (AID 2282980); conditions: HepG2 Attagene TRANS reporter, LXRa transactivation
Oxysterols receptor LXR-alpha (Homo sapiens), sequence (Q13133 whole entry, looked up, the tested form may be a part): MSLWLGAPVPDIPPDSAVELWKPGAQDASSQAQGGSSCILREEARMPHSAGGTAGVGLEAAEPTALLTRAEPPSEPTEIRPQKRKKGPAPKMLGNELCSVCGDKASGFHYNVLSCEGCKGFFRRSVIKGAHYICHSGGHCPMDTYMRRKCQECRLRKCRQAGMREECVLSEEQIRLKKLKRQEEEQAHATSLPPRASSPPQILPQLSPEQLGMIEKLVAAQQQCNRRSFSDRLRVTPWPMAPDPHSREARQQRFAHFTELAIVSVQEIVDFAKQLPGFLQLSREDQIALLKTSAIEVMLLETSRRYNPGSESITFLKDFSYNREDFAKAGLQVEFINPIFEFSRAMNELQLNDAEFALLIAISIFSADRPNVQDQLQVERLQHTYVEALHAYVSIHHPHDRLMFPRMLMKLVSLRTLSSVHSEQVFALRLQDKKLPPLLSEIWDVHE
Procedure, shortened: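 In this multiplexed TRANS system, compounds act on HepG2 cells carrying GAL4-UAS reporter units and a receptor-GAL4 fusion for 24 h. Induced reporter RNA is amplified, fluorescently labelled and sized by capillary electrophoresis, with DMSO as baseline.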

[13] = CCTE_Harrill_HTTr_Viability_MCF7: CCTE's 6-hour Cell Viability Assessment for the High-Throughput Transcriptomics (HTTr) Platform, in MCF-7 cells cultured in DMEM + 10% fetal bovine serum, Harrill Lab (AID 2284010; active = hit-call score of the fitted dose curve at least 0.9, where 1 is the maximum; inactive = score below 0.9)
Procedure, shortened: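 MCF-7 cells in DMEM + 10% FBS, 384-well, exposed 6 h to an eight-point dilution series. Membrane integrity scored by high-content imaging of propidium iodide exclusion; bidirectional fit versus DMSO.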

[14] = CCTE_Harrill_HTTr_Apoptosis_MCF7: CCTE's 6-hour Apoptosis Assessment for the High-Throughput Transcriptomics (HTTr) Platform, in MCF-7 cells cultured in DMEM + 10% fetal bovine serum, Harrill Lab (AID 2284011; active = hit-call score of the fitted dose curve at least 0.9, where 1 is the maximum; inactive = score below 0.9)
Procedure, shortened: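 Apoptosis in MCF-7 cells grown in DMEM with 10% fetal bovine serum was scored after a six hour exposure by high content imaging of caspase-3/7 activation (CellEvent Caspase 3/7 Green), with DMSO serving as negative control and baseline.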

[15] = biological target: Nuclear receptor subfamily 4 group A member 2 (Homo sapiens) (UniProt P43354); assay: ATG_NURR1_TRANS: Attagene TRANS-FACTORIAL HepG2 Assay for human Nuclear Receptor Related Protein 1 (NURR1) (AID 2282985); conditions: HepG2 Attagene TRANS reporter, mRNA readout
Nuclear receptor subfamily 4 group A member 2 (Homo sapiens), sequence (P43354 whole entry, looked up, the tested form may be a part): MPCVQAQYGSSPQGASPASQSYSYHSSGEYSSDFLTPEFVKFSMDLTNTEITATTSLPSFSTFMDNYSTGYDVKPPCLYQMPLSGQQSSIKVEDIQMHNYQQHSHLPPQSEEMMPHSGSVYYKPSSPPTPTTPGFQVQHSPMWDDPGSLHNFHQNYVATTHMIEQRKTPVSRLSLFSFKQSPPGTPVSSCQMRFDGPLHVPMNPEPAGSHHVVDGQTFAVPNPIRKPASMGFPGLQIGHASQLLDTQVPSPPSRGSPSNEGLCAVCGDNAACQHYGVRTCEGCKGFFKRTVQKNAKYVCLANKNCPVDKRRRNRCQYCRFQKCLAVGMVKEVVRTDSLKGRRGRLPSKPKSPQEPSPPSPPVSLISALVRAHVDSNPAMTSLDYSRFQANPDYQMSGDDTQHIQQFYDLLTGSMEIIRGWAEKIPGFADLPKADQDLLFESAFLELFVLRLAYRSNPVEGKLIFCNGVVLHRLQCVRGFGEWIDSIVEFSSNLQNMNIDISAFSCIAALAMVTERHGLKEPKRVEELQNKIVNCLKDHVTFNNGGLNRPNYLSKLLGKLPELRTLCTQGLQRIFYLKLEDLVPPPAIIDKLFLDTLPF
Procedure, shortened: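 Transient transfection of HepG2, human liver cells, with multiple GAL4-UAS reporter transcription units. Cells dosed 24 h, RNA isolated, reverse-transcribed, PCR-amplified, FAM-labelled, HpaI-digested, sized by capillary electrophoresis. DMSO served as negative control.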

[16] = biological target: Peroxisome proliferator-activated receptor gamma (Homo sapiens) (UniProt P37231); assay: ATG_PPARg_TRANS: Attagene TRANS-FACTORIAL HepG2 Assay for human Peroxisome Proliferator-activated Receptor-gamma (PPARg) (AID 2283007)
Peroxisome proliferator-activated receptor gamma (Homo sapiens), sequence (P37231 whole entry, looked up, the tested form may be a part): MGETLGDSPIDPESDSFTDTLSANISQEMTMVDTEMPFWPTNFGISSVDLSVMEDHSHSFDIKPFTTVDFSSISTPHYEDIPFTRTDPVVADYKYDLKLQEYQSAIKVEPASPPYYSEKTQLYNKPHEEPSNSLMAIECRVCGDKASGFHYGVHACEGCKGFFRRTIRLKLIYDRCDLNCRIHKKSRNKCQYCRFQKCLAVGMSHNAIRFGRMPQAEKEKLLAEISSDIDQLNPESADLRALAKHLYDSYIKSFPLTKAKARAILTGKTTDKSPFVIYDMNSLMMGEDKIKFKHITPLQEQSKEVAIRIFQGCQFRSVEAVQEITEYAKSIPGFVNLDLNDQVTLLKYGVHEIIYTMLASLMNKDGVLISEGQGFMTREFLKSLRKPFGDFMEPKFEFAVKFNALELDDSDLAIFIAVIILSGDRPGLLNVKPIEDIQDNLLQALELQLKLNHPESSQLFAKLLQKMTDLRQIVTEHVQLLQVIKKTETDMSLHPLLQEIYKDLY
Procedure, shortened: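 Transient transfection of HepG2 with GAL4-UAS-driven reporter units; chemical dosing 24 h; total RNA → oligo(dT) RT → PCR with reporter primers → 6-FAM primer extension → HpaI digest 2 h 37 C → capillary electrophoresis. Positive direction vs DMSO.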

[17] = TOX21_p53_BLA_p3_viability: Viability Assessment in the Tox21 HCT-116 p53 Agonism Beta-lactamase Assay, Phase 3 (AID 2283593);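 also: cells exposed to compound for 16 h before reading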
Procedure, shortened: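 Cellular ATP was quantified by CellTiter-Glo luminescence, read after 30 min at room temperature. Beforehand, HCT116 cells (4000/well) received compound 5 h post-seeding, 217-fold diluted from DMSO, then incubated 16 h at 37C.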

[18] = TOX21_p53_BLA_p5_viability: Viability Assessment in the Tox21 HCT-116 p53 Agonism Beta-lactamase Assay, Phase 5 (AID 2283600)
Procedure, shortened: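 Seeded cells (4000/well) settle 5 h before compound addition. Plates then incubate 16 h at 37C, receive FRET substrate for 2 h, and finally CellTiter-Glo, with luminescence measured after a 30 min room-temperature incubation.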

[19] = ATG_PPRE_CIS: Attagene CIS-FACTORIAL HepG2 Assay for human Peroxisome Proliferator-activated Response Element (PPRE) (AID 2282958; active = hit-call score of the fitted dose curve at least 0.9, where 1 is the maximum; inactive = score below 0.9); conditions: HepG2 PPRE cis-element reporter, Attagene transcription factor profiling; actives raise or lower the signal
Procedure, shortened: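 HepG2, transient MRTU transfection (cis promoter elements, endogenous TFs). 24 h dosing. RNA → oligo(dT) RT → PCR → 6-FAM primer extension → HpaI digest → CE. Bidirectional fit vs DMSO.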

[20] = biological target: human Thyroid Receptor alpha (THRa1), THRA (gene 7067) (UniProt P10827); assay: ATG_THRa1_TRANS: Attagene TRANS-FACTORIAL HepG2 Assay for human Thyroid Receptor alpha (THRa1) (AID 2283014)
Procedure, shortened: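 Measured here is mRNA from a GAL4-UAS reporter in transfected HepG2 cells carrying a Gal4-fused receptor, 24 h post-dose. DMSO served as negative control and baseline.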

Measured: AC50

CC/C=C\CC/C=C/C(OCC)OCC
inactive: [1] | [2] | [3] | [4] | [5] | [6] | [7]
active: [8] 82.5 µM

CCC(=O)OCc1ccc(OC)cc1
inactive: [1] | [9] | [2] | [10] | [11] | [12] | [3] | [6] | [7]
active: [8] 39.9 µM

CCCCCCCCCCCCCC
inactive: [2] | [10] | [12] | [8] | [13] | [14]

Clc1ccc(Sc2cc(Cl)c(Cl)cc2Cl)cc1
inactive: [1] | [2] | [11] | [12] | [3] | [15] | [16] | [5] | [17] | [7] | [18]

O=C(C1CCCCC1)N1CC(=O)N2CCc3ccccc3C2C1 (stereo not given)
inactive: [1] | [19] | [11] | [4] | [16] | [13] | [14]

Oc1ccc(Oc2ccccc2)cc1
inactive: [1] | [9] | [12] | [4] | [20] | [17] | [7]
active: [19] 48 µM | [16] 28 µM

CCOc1ccc2c(c1)C(C)CC(C)(C)N2 (stereo not given)
inactive: [1] | [9] | [19] | [2] | [3] | [15] | [16]
active: [12] 14.5 µM

CC(C)n1c(/C=C/[C@@H](O)C[C@@H](O)CC(=O)O)c(-c2ccc(F)cc2)c2ccccc21
active: [19] 36.3 µM | [16] 5.07 µM | [7] 43.3 µM
inactive: [10] | [11] | [12] | [3] | [4] | [17] | [7] | [18] | [13] | [14]

CC(C)CC(=O)CC(C)C
inactive: [10] | [5] | [6] | [17] | [7] | [18] | [13] | [14]

CCCC(=O)OC
inactive: [1] | [3] | [15] | [4] | [16] | [6] | [17]

Cc1ccnc(N)c1
inactive: [1] | [9] | [19] | [10] | [3] | [16] | [20] | [7] | [13] | [14]

O=C1NC(=O)C2CC=CCC12 (stereo not given)
inactive: [1] | [9] | [3] | [17] | [7] | [18] | [8]

CCCCCC1CCCC(=O)O1 (stereo not given)
inactive: [1] | [9] | [19] | [2] | [10] | [11] | [12] | [4] | [16] | [7] | [8]

Source: PubChem BioAssay (EPA / NIEHS)
